In all, about 2,700 compounds went through this assay and about 160 (5.9%) showed an effect of 50% or more. The list comes from a sample in which strong results are over-represented; it also holds similar structures and randomly drawn compounds.
Molecular target: Nonstructural protein 3 (Zika virus) (UniProt A0A024AXB9)
[1] = PRVABC59, Concentration 15.0 uM, Number of replicates 1.0

Chain of Nonstructural protein 3 (Zika virus) (A0A024AXB9 as listed by the source): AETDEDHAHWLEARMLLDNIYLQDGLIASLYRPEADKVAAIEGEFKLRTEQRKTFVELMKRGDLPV

O=C(NCc1ccccc1-c1ccccc1)c1cc(Cl)ccc1NS(=O)(=O)c1ccc(Oc2ccccc2Cl)cc1
inhibition [1]: 13.1%

O=C(NCc1nnc(-c2ccccc2)o1)c1cc(Cl)ccc1NS(=O)(=O)c1ccc(Oc2ccccc2Cl)cc1
inhibition [1]: 54.2%

O=C(NCc1ccc(-c2ccccc2)cc1)c1cc(Cl)ccc1NS(=O)(=O)c1ccc(Oc2ccccc2Cl)cc1
inhibition [1]: 9%

O=C(NCc1cccc(-c2ccccc2)c1)c1cc(Cl)ccc1NS(=O)(=O)c1ccc(Oc2ccccc2Cl)cc1
inhibition [1]: 54.4%

O=C(NCc1coc(-c2ccccc2)n1)c1cc(Cl)ccc1NS(=O)(=O)c1ccc(Oc2ccccc2Cl)cc1
inhibition [1]: 45.4%

O=C(NCc1ccccc1)c1cc(Cl)ccc1NS(=O)(=O)c1ccc(Oc2ccccc2Cl)cc1
inhibition [1]: 11.2%

Cn1cccc(CN2CCC(c3c[nH]c4cccnc34)CC2)c1=O
inhibition (PRVABC59, Concentration 49.5 uM, Number of replicates 2.0, Standard deviation 0.07177165759495889 %): -0.869% | inhibition (PRVABC59, Concentration 99.01 uM, Number of replicates 2.0, Standard deviation 0.38070186159308106 %): 1.77% | inhibition (PRVABC59, Concentration 198.0 uM, Number of replicates 2.0, Standard deviation 0.010921765735719036 %): 3.27%

O=C(c1cc(Cl)ccc1NS(=O)(=O)c1ccc(Oc2ccccc2Cl)cc1)N1CCNC(=O)C12CCCCC2
inhibition [1]: 17.6%

COc1ccccc1[C@H](C)NC(=O)C1CCN(c2ccc(C=O)cc2)CC1
inhibition (PRVABC59, Concentration 10.0 uM, Number of replicates 1.0): 25.4%

Cc1cc(CO)c2cccc(NCc3ccc(C(N)=O)cc3)c2n1
inhibition (PRVABC59, Concentration 49.95 uM, Number of replicates 2.0, Standard deviation 0.6911398690966805 %): -7.9% | inhibition (PRVABC59, Concentration 99.9 uM, Number of replicates 2.0, Standard deviation 1.6597447488203414 %): -2.82%

Cc1cc(CO)c2cccc(NCc3ccc(S(N)(=O)=O)cc3)c2n1
inhibition (PRVABC59, Concentration 49.95 uM, Number of replicates 2.0, Standard deviation 2.3986730749821903 %): -5.11% | inhibition (PRVABC59, Concentration 99.9 uM, Number of replicates 2.0, Standard deviation 1.886822696290366 %): -8.96%

Cc1cc(N)cc(CNC(=O)Cc2cccc3c(CO)cc(C)nc23)c1
inhibition (PRVABC59, Concentration 49.95 uM, Number of replicates 2.0, Standard deviation 1.6254724488978287 %): 7.61% | inhibition (PRVABC59, Concentration 99.9 uM, Number of replicates 2.0, Standard deviation 2.5640510708053585 %): 31.2%

Cc1cc(N)cc(CNC(=O)c2cccc(Cc3cccc4c(CO)cc(C)nc34)c2)c1
inhibition (PRVABC59, Concentration 49.95 uM, Number of replicates 2.0, Standard deviation 0.660675115468642 %): 22.4% | inhibition (PRVABC59, Concentration 99.9 uM, Number of replicates 2.0, Standard deviation 1.0067445744655332 %): 46.9%

Cc1cc(N)cc(CNc2cccc3c(CO)cc(C)nc23)c1
inhibition (PRVABC59, Concentration 49.95 uM, Number of replicates 2.0, Standard deviation 0.17563299841544527 %): 36.2% | inhibition (PRVABC59, Concentration 99.9 uM, Number of replicates 2.0, Standard deviation 0.025091199030293523 %): 52.6%

Cc1cc(N)cc(CNC(=O)c2ccccc2Cc2cccc3c(CO)cc(C)nc23)c1
inhibition (PRVABC59, Concentration 49.95 uM, Number of replicates 2.0, Standard deviation 0.03145975642768365 %): 34.6% | inhibition (PRVABC59, Concentration 99.9 uM, Number of replicates 2.0, Standard deviation 1.7408307334956623 %): 60.7%

Cc1c(C(=O)N2CCC(n3cc(CO)nn3)CC2)[nH]c2cc(Cl)cc(Cl)c12
inhibition (PRVABC59, Concentration 49.5 uM, Number of replicates 2.0, Standard deviation 1.4208906347015848 %): 4.02% | inhibition (PRVABC59, Concentration 99.01 uM, Number of replicates 2.0, Standard deviation 0.494827603753062 %): 9.8% | inhibition (PRVABC59, Concentration 198.0 uM, Number of replicates 2.0, Standard deviation 0.23449629857012413 %): 15.6%

Cc1cc(CO)c2cccc(CC(=O)Nc3cc(C)[nH]n3)c2n1
inhibition (PRVABC59, Concentration 49.95 uM, Number of replicates 2.0, Standard deviation 1.1960706203468343 %): 0.209% | inhibition (PRVABC59, Concentration 99.9 uM, Number of replicates 2.0, Standard deviation 0.6463869966486608 %): 7.1%

Cc1cc(CO)c2cccc(CC(=O)Nc3cc(C)on3)c2n1
inhibition (PRVABC59, Concentration 49.95 uM, Number of replicates 2.0, Standard deviation 1.089187856250299 %): 91.5% | inhibition (PRVABC59, Concentration 99.9 uM, Number of replicates 2.0, Standard deviation 0.03053454880917251 %): 93.2%

Cc1cc(CO)c2cccc(Cc3cccc(C(=O)Nc4cc(C)[nH]n4)c3)c2n1
inhibition (PRVABC59, Concentration 49.95 uM, Number of replicates 2.0, Standard deviation 3.093641395210206 %): 6.52% | inhibition (PRVABC59, Concentration 99.9 uM, Number of replicates 2.0, Standard deviation 2.134087804085351 %): 9.51%

Cc1cc(CO)c2cccc(CC(=O)Nc3cc(O)[nH]n3)c2n1
inhibition (PRVABC59, Concentration 49.95 uM, Number of replicates 2.0, Standard deviation 0.5293246306718348 %): -5.29% | inhibition (PRVABC59, Concentration 99.9 uM, Number of replicates 2.0, Standard deviation 0.9008701737196211 %): 1.86%

Cc1cc(CO)c2cccc(Cc3ccccc3C(=O)Nc3cc(C)on3)c2n1
inhibition (PRVABC59, Concentration 49.95 uM, Number of replicates 2.0, Standard deviation 0.7445712834152752 %): -2.77% | inhibition (PRVABC59, Concentration 99.9 uM, Number of replicates 2.0, Standard deviation 1.0119877161772735 %): 0.512%

Cc1cc(CO)c2cccc(Cc3cccc(C(=O)Nc4cc(C)on4)c3)c2n1
inhibition (PRVABC59, Concentration 49.95 uM, Number of replicates 2.0, Standard deviation 0.5505632705734445 %): 18.4% | inhibition (PRVABC59, Concentration 99.9 uM, Number of replicates 2.0, Standard deviation 1.053935557806211 %): 51.2%

CNC(=O)c1nc(Cl)ccc1NS(=O)(=O)c1ccc(Oc2ccccc2Cl)cc1
inhibition (PRVABC59, Concentration 49.5 uM, Number of replicates 2.0, Standard deviation 0.024233932131581936 %): -1.72%

O=C(Nc1nc(Cl)nc2nc[nH]c12)c1cc(Cl)ccc1NS(=O)(=O)c1ccc(Oc2ccccc2Cl)cc1
inhibition [1]: 22.5%

Cc1nn([C@@H](C)c2nnnn2C2CC2)cc1C1CCNCC1
inhibition (PRVABC59, Concentration 49.5 uM, Number of replicates 2.0, Standard deviation 2.3033064314790743 %): -1.29% | inhibition (PRVABC59, Concentration 99.01 uM, Number of replicates 2.0, Standard deviation 2.6844291293545366 %): -0.376% | inhibition (PRVABC59, Concentration 198.0 uM, Number of replicates 2.0, Standard deviation 0.3562668047004051 %): -3.04%

Reference: ChEMBL document CHEMBL5606458, “ASAP - ZIKV NS2B-NS3 protease fluorescence single point” (2024)
